High-throughput results deposited in PubChem BioAssay by several laboratories.
CYP2C9 activ: CYP2C9 (human) activation; P11712; recombinant CYP2C9, luciferin-H conversion, luminescence; active compounds read high; factor 1 = untreated enzyme, 0 = blocked; activation factor at 5 µM; actives 1.4% (n = 96,000); AID 1024;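 active means activation factor of 2 or more for CYP2C9 at a 5 µM dose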;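 further: 0 = sulfaphenazole-blocked wells and 1 = vehicle-only wells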
Target sequence (P11712 whole entry, looked up): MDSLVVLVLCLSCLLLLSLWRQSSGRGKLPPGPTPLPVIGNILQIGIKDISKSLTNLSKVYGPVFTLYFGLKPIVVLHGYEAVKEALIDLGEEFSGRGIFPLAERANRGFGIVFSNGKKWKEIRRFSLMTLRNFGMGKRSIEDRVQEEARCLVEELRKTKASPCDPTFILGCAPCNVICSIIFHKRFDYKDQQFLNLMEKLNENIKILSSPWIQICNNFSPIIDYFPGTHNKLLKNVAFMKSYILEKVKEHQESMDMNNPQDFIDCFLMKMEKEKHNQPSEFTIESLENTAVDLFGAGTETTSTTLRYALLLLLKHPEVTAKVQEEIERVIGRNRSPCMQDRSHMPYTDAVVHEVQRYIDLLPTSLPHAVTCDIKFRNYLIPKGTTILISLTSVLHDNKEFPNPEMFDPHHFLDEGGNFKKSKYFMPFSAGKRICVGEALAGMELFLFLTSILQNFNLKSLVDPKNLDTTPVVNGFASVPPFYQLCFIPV
MRP resist rev: reverses drug resistance mediated by MRP. H69AR cells + 2 uM doxorubicin, CellTiter-Glo, 72 h. actives 0.04% (n = 85,000). differential viability (reversal), % at 10 µM;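 active means viability drop by adding the cancer drug above about 55%, with treated viability meeting a 40% cutoff, limit read from the data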;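 further: viability without doxorubicin minus viability with 2 µM doxorubicin for each compound; larger differential means the compound sensitizes cells more to doxorubicin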
CYP2C19 inhib: blocks human cytochrome P450 2C19; P33261; CYP2C19 Supersomes, luciferin-H EGE luminescence, 30 min; inhibition, % at 5 µM; actives 21% (n = 96,000);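 active means CYP2C19 inhibition above a set limit at 5 µM in the primary screen, cut at about 50% in these data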;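 further: plate controls were negative control wells for no effect and 2.5 mM tranylcypromine positive control for full effect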
MRP1 act: activators of MRP-1; AID 799; viability increase, % at 10 µM; H69AR cells + doxorubicin, viability rescue, CellTiter-Glo; actives 0.61% (n = 140,000);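 active means viability gain under doxorubicin at or above a set limit, the compound median plus 3 SD, cut at about 4.7% in these data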;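 further: MRP-1 overexpressing cells given doxorubicin 25 µM after compound pretreatment; 18-22 h compound pretreatment then 72 h with doxorubicin before readout; 0% = doxorubicin-only wells and 100% = vehicle-treated cells without doxorubicin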
CYP2C9 inh: inhibitors of human CYP2C9; P11712; CYP2C9 Supersomes, luciferin-H conversion, luminescence; inhibition, % at 5 µM; actives 20% (n = 96,000); AID 777;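 active means blocking of liver enzyme CYP2C9 beyond about 50% at 5 µM, limit read from the data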
CYP2C19 act: increases human CYP2C19 enzyme activity | recombinant CYP2C19, luciferin-H EGE luminescence; active compounds read high; 0 = fully inhibited enzyme, 1 = untreated enzyme | AID 1025 | activation factor at 5 µM | P33261 | 96,000 tested, under 10 active;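 active means activation factor of at least 2 at 5 µM in the primary screen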;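 further: 0 = wells with 2.5 mM tranylcypromine and 1 = vehicle-only wells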
Active calls of the source: *; x = not tested or not shown. This is a sample that favours compounds with a hit; in the whole collection about 21% have one here.

SMILES | CYP2C9 activ | MRP resist rev | CYP2C19 inhib | MRP1 act | CYP2C9 inh | CYP2C19 act
C#CCOCCOCCOCCNc1nc(N2CCOCC2)nc(N2CCN(C(=O)[C@H](C)n3cc(CCCN=C(N)N)nn3)CC2)n1 | x | x | x | 1 | x | x
O=C(CSc1ccc(Cl)cc1)Nc1ccccc1Oc1ccccc1 | x | x | x | -1 | x | x
Nc1cc(-c2ccc(Cl)cc2)nn1S(=O)(=O)c1ccc(Cl)cc1 | 0.8 | 0 | 18 | -1 | 25 | 0.8
CCOc1cc(CNc2ccc(CNc3ncn[nH]3)cc2)ccc1OCc1ccccc1 | x | x | x | 0 | x | x
Cc1cc2c(c(=O)o1)C(C13C=CC(CC1)C3)C(C#N)=C(N)O2 (stereo not given) | 0.2 | -4 | 72* | -1 | 75* | 0.3
CC(C)(C)c1ccc(C(=O)N2CCC(C(=O)NCc3ccncc3)CC2)cc1 | 0.4 | 3 | 39 | -1 | 55* | 0.6
C=CCNC(=S)/N=c1\sccn1C | 1.2 | -3 | 12 | 0 | -18 | 0.9
Cc1ccc(CSc2nnc(NC(=O)C3COc4ccccc4O3)s2)cc1 (stereo not given) | 1 | x | -12 | -1 | -2 | 1.1
CCOC(=O)c1c(-c2cccs2)csc1NC(=O)CN1CCOCC1 | 0.3 | 9 | 45 | -2 | 73* | 0.5
CCSc1nnc(NC(=O)CSc2nc(C)cc(C)n2)s1 | 0.6 | 19 | 61* | -1 | 39 | 0.4
O=C(Cc1n[nH]c(=O)c2ccccc12)OCC(=O)c1ccc2c(c1)OCCO2 | 0.3 | -26 | 3 | -4 | 66* | 1
COc1cccc(NC(=O)Cn2c(=O)n(CC3CCCO3)c(=O)c3ccccc32)c1 (stereo not given) | 0.6 | -7 | 63* | -2 | 41 | 0.4
COc1ccc(CCN2C(=O)CC(C(N)=O)SC2=Nc2ccccc2)cc1OC (stereo not given) | 0.8 | 6 | 68* | -1 | 19 | 0.3
Cc1nc(C)c(CC(=O)N/N=C/c2ccc(O)cc2)c(=O)[nH]1 | x | x | x | 0 | x | x
COc1ccc(N(C(C)C(=O)NC2CCCCCC2)S(C)(=O)=O)cc1 (stereo not given) | 0.7 | 7 | 31 | -1 | 28 | 0.7
C/C(=N\NC(=O)C1COc2ccccc2O1)c1cccs1 (stereo not given) | 0.7 | -2 | 80* | -3 | 30 | 0.2
O=C(Nc1cccc(NC(=O)c2ccc(-c3cccc(Br)c3)o2)c1)c1ccco1 | 0.4 | -11 | 54* | -4 | 60* | 0.5
COC(=O)C1=C(C)N(c2cc(Cl)cc(Cl)c2)C(=O)C1 | 1 | 0 | 62* | -2 | 2 | 0.4
CC(C)(C)c1ccc(S(=O)(=O)NCCOCC(F)(F)C(F)F)cc1 | 2.4* | 16 | 97* | 0 | -141 | 0
COc1ccc(C(C)=O)c2c(O)cccc12 | 0.6 | 3 | 87* | -2 | 39 | 0.1
CC(=O)N/C(=C/c1ccc2c(c1)OCO2)C(=O)NCC(=O)O | x | x | x | -1 | x | x
CCOC(=O)CSc1nc2ccsc2c(=O)n1C1CCN(C(=O)OCC)CC1 | 0.4 | -3 | 42 | -3 | 62* | 0.6
O=S1(=O)N=C(Nc2ccc(N3CCOCC3)cc2)c2ccccc21 | x | 3 | x | -2 | x | x
Cc1nn(Cc2ccccc2Cl)c(C)c1NC(=O)c1noc2c1CCCCC2 | 0.5 | 2 | -2 | 4 | 54* | 1
C=CCn1c(Cc2cccs2)nnc1SCC(=O)c1ccc2ccccc2c1 | 0.7 | 10 | 55* | 0 | 27 | 0.4
SMILES | CYP2C9 activ | MRP resist rev | CYP2C19 inhib | MRP1 act | CYP2C9 inh | CYP2C19 act
COc1cc(NC(=O)C/C(C)=N/NC(=O)C(OC)c2ccccc2)c(OC)cc1Cl (stereo not given) | x | x | x | -2 | x | x
CC(C)c1ccccc1OCC(=O)NCC(c1cccs1)N1CCOCC1 (stereo not given) | 0.8 | 29 | 68* | -3 | 19 | 0.3
Cc1cccc(S(=O)(=O)NCCC(=O)OC(C)C(=O)NC(=O)NC2CCCCC2)c1 (stereo not given) | 0.4 | 14 | 14 | 0 | 56* | 0.9
O=C(N/N=C/c1ccc(Sc2ccccn2)o1)c1cc2ccccc2cc1O | 0.1 | x | 98* | -1 | 88* | 0
CC(C)CC(=O)N1CCN(S(=O)(=O)c2ccc3ccccc3c2)CC1 | 1.9 | -10 | 96* | 0 | -92 | 0
Cc1ccc(C2C3=C(CCCC3=O)Nc3nc(SCC(=O)NCc4ccco4)[nH]c(=O)c32)cc1 (stereo not given) | 1 | -7 | -16 | 0 | 1 | 1.2
CC(C)OC(=O)CSc1nnc(Cc2ccccc2)n1Cc1ccco1 | 0.5 | 3 | 71* | -1 | 50 | 0.3
COc1ccc2c(c1)c1ncnc(N3CCN(Cc4ccc5c(c4)OCO5)CC3)c1n2C | 0.2 | -5 | 22 | -7 | 82* | 0.8
CCN(CC)CCn1c(NCc2nc3ccccc3n2Cc2ccccc2)nc2ccccc21 | 0.1 | -11 | 19 | -6 | 86* | 0.8
O=C(COC(=O)[C@@H]1CC(O)CN1S(=O)(=O)c1ccccc1[N+](=O)[O-])Nc1ccc2ccccc2c1 (stereo not given in full) | x | x | x | -2 | x | x
COC(=O)c1cc2ccsc2n1CC(=O)Nc1cc(C)cc(C)c1 | 0.3 | -13 | 38 | -1 | 66* | 0.6
Cc1ccc(NC(=O)COC(=O)c2ccc(OCc3c(C)noc3C)cc2)cc1S(=O)(=O)N1CCOCC1 | x | x | x | 1 | x | x
Cc1ccc(N=C2N=C(N)c3ccccc32)c(C)c1 | 0.4 | x | 5 | -3 | 58* | 1
C=CCNC(=S)Nc1sc2c(c1C(=O)OCC)CC(C(C)C)OC2 (stereo not given) | 0.9 | x | 15 | -5 | 9 | 0.8
Cc1c(C(=O)N2CCC(C)CC2)sc2ncnc(N3CCN(c4ccccc4)CC3)c12 | 0.1 | x | 66* | 0 | 95* | 0.3
COc1cc2c(cc1OC)CN(C(=O)c1ccccc1C(=O)O)CC2 | 1.1 | -9 | -9 | -3 | -15 | 1.1
CCOC(=O)/C=C1\NC(=O)C(C)S1 (stereo not given) | 2.1* | 0 | 5 | 0 | -110 | 1
COc1ccc(-c2nc(C#N)c(NCc3ccccc3Cl)o2)cc1 | 1.1 | -10 | -19 | -3 | -11 | 1.2
COc1cccc(S(=O)(=O)Nc2ccc(C(=O)NCc3ccco3)cc2)c1 | 0 | 8 | 61* | -3 | 98* | 0.4
C/C(=N\NC(=O)c1ccc(Cl)cc1)c1cccc(NC(=O)C(C)C)c1 | 1.1 | x | 9 | -1 | -8 | 0.9
CC(C)(C)n1nnnc1C(c1ccc(C(F)(F)F)cc1)N(Cc1ccccc1)Cc1ccco1 (stereo not given) | 0.9 | 26 | 34 | -3 | 5 | 0.7
CCn1c(SCC(=O)NC2CCCCC2)nnc1-c1cc2cccc(OC)c2o1 | 1.5 | 0 | 43 | 0 | -55 | 0.6
CCn1cc(C(=O)N2CCc3ccccc32)c(=O)c2cc(S(=O)(=O)N3CC(C)CC(C)C3)ccc21 (stereo not given) | x | x | x | -1 | x | x
Cc1ccc(Cn2c(NCCCn3ccnc3)nc3c2c(=O)n(C)c(=O)n3C)cc1 | 0 | 3 | 98* | 0 | 99* | 0
CSC1=NCCN1C(=O)Cc1cccs1 | 1 | 9 | 2 | 0 | -2 | 1
COC(=O)COc1ccc(S(=O)(=O)Nc2ccc3c(c2)OCO3)cc1 | 0.1 | -18 | 99* | -1 | 93* | 0
COc1ccc2nc(-c3ccccc3)[nH]c2c1 | 0.6 | 18 | 74* | -3 | 39 | 0.3
CCOC(=O)c1nnn(CC(=O)Nc2cc(Cl)ccc2C)c1C(=O)OCC | 0.5 | 10 | 28 | -3 | 48 | 0.7
Cn1c(CCN2CCN(c3ccc(F)cc3)CC2)nc2cc(NC(=O)c3ccco3)ccc21 | 0.8 | 1 | 18 | -2 | 23 | 0.8
CCCCc1c(O)nc2ccccn2c1=O | x | x | x | 1 | x | x
